High-throughput results deposited in PubChem BioAssay by National Center for Advancing Translational Sciences (NCATS).
Rows were chosen to be rich in hits. Some 5.8% of all compounds tested hit in one or more screens of this group.
Gal4-VP16 FLuc = VP16 counterscreen qHTS for inhibitors of ROR gamma transcriptional activity. Potency, µM (top dose mostly 53.6 µM), most hits filed as inhibitors. AID 2546, 2010. hit rate 3.5% among 310,000. Drosophila S2 Gal4-VP16 UAS-luciferase, luminescence, 20 h;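 note: Gal4-VP16 expression switched on by copper sulfate through the metallothionein promoter; nearly all actives have a fitted effect of over 50% in size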
uPA generation = qHTS for Inhibitors of Cell Surface uPA Generation | cell surface uPA generation assay, qHTS | Potency, µM (series often up to 38.3 µM), actives largely listed as inhibitors | hit rate 0.31% among 330,000 | AID 540303, 2011; active = well fitted inhibition curve with a large enough effect; inconclusive = small, poorly fitted or top-dose-only effect; inactive = no such curve, though single readings can be large or run the other way; tested in mouse RAW 264.7 cells; note: nearly all actives have a fitted effect of over 55% in size
TRPV1 ag = HTS Assay for Compounds that Act as Agonists of the Vanilloid Receptor 1; hit rate 0.19% among 320,000; activation, % at 8.33 µM; Transient receptor potential cation channel subfamily V member 1 (Homo sapiens), Q8NER1; TRPV1-expressing cells, Fluo-8 calcium influx, agonist mode; in the data active = activation above about 80%; inconclusive = between about 30% and that limit
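Fluo-8 calcium influx in TRPV1-expressing cells, kinetic read (ex 480/em 520 nm). Compound added and read 3 min for agonist activity, followed by capsaicin at EC20 final and 2 min further read for enhancement.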
TRPV1 potentiator = HTS Assay for Compounds that Act as Potentiators of the Vanilloid Receptor 1 | Transient receptor potential cation channel subfamily V member 1 (Homo sapiens), Q8NER1 | TRPV1-expressing cells, Fluo-8 calcium influx, capsaicin EC20 potentiation | potentiation, % at 8.33 µM | hit rate 0.02% among 320,000 | AID 540277, 2011; in the data active = potentiation above about 80%; inconclusive = between about 30% and that limit
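Fluo-8 calcium influx in TRPV1-expressing cells, kinetic read (ex 480/em 520 nm). Compound added and read 3 min for agonist activity, followed by capsaicin at EC20 final and 2 min further read for enhancement.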
RORg inh = qHTS for inhibitors of ROR gamma transcriptional activity. Nuclear receptor ROR-gamma (Mus musculus), P51450. Drosophila S2 Gal4-RORgamma UAS-luciferase reporter, 20 h. Potency, µM (doses to about 53.6 µM), actives largely listed as inhibitors. hit rate 5.4% among 310,000; note: nearly all actives have a fitted effect of over 60% in size
Target sequence (P51450 whole entry, looked up, the tested form may be a part): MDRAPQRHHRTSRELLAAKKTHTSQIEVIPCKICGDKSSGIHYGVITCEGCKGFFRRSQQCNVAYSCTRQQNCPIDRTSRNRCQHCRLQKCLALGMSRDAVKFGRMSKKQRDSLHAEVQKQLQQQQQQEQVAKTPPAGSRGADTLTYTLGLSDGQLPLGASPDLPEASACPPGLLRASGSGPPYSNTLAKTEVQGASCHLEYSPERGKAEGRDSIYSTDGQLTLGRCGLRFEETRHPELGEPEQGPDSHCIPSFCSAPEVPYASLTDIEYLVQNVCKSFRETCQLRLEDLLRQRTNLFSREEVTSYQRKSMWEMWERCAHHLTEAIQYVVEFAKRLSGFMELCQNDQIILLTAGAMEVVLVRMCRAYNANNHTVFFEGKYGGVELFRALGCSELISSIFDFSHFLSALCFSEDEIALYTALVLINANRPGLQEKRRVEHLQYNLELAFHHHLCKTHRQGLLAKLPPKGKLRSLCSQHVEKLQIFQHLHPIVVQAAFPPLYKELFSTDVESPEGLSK
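Stably transfected Drosophila Schneider cells are the test system, with ROR gamma fused to Gal4 and luciferase under UAS control; luminescence is read after 20 hr of 700 uM copper sulfate induction at ambient temperature.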
Large screens that a line does not name were inactive; ! = not confirmed by another sample. Unless noted, calls come from the whole dose curve; as a rule, active = well fitted curve in the direction sought with a large enough effect; inconclusive = small, poorly fitted or top-dose-only effect, or another doubt; inactive = no such curve, though single readings can be large; an effect the other way counts as inactive or inconclusive.

CC(C)c1cccc2nc3c(c([Si](C)(C)C(C)(C)C)c12)Cn1c-3cccc1=O	none (no result: uPA generation, TRPV1 ag, TRPV1 potentiator)
CCCCC=O	none (no result: uPA generation, TRPV1 ag, TRPV1 potentiator)
CCN1C(=S)N[C@@H](CCc2ccccc2)C(C(=O)OC)=C1C	Gal4-VP16 FLuc inconclusive, RORg inh 4.5µM!
Fc1ccc(-c2cc(-c3nnc4n3CCCCC4)c3ccccc3n2)cc1	Gal4-VP16 FLuc 11.2µM, uPA generation inconclusive, RORg inh inconclusive
C[C@H](NC(=O)c1nc[nH]c1C(=O)NCC(=O)OCc1ccccc1)c1ccccc1	Gal4-VP16 FLuc inconclusive, RORg inh 14µM
CCOC(=O)/C(=N\Nc1ccc(Cl)cc1)Sc1nnc(-c2ccc(OC)cc2)n1C	Gal4-VP16 FLuc 6.31µM, RORg inh 4.47µM
Cc1cc(C(=O)CSc2nnc3ccccn23)c(C)n1-c1ccccc1	Gal4-VP16 FLuc 2.82µM, RORg inh 5.01µM
C/C(=N\OCC(=O)N/N=C/c1ccc(C)cc1O)c1cccs1	Gal4-VP16 FLuc 2.8µM, RORg inh 0.5µM
COc1ccccc1-c1cc(-c2cc(Cl)ccc2O)n[nH]1	none
C/C(=N\NC(=O)c1cc2ccccc2cc1O)c1cc2ccccc2o1	Gal4-VP16 FLuc inconclusive, RORg inh 10µM
C=CCc1cccc(/C=N/NC(=O)CCC(=O)Nc2ccc(C)cc2)c1O	Gal4-VP16 FLuc inconclusive, RORg inh 1.6µM
O=C(c1cnccn1)N1CCC2(CCCN(c3cccc(-c4ccccc4)c3)C2)CC1	RORg inh inconclusive (no result: uPA generation, TRPV1 ag, TRPV1 potentiator)
Cn1c(=O)c(C(=O)NNC(=O)c2ccccc2F)c(O)c2ccccc21	Gal4-VP16 FLuc inconclusive, RORg inh 18µM
COc1ccc(CN=C2NC(=O)CC(C(=O)Nc3ccc(Cl)cc3)S2)cc1 (stereo not drawn)	RORg inh inconclusive
CC(=O)N/N=C/c1cc(C(C)(C)C)cc(/C=N/NC(C)=O)c1O	Gal4-VP16 FLuc 14µM, RORg inh 2.8µM
O=C(CSC1=NCCS1)Nc1ccc2ccccc2c1	TRPV1 ag inconclusive
Cc1[nH]c(=O)[nH]c(=O)c1/C=N/NC(=O)[C@H](C)N	Gal4-VP16 FLuc inconclusive, RORg inh 112µM
COCCNC(=S)N/N=C(\C)c1ccc(OC)cc1	Gal4-VP16 FLuc 1.3µM, RORg inh 0.63µM
O=C(CNC(=O)c1ccc(Br)o1)NNC(=O)c1ccccc1F	RORg inh inconclusive
COc1cc(NC(=O)CSc2nnc3c(C)cc4c(C)ccc(C)c4n23)c(C(=O)O)cc1OC	none
CCOC(=O)N1CCN(C(=O)C2CCCN(S(=O)(=O)c3ccc(C)cc3)C2)CC1 (stereo not drawn)	none (no result: uPA generation)
COc1ccc(C(C)NC(=O)C2CCCC2)cc1OC (stereo not drawn)	none (no result: Gal4-VP16 FLuc, RORg inh)
COc1cccc(/C=N/NC(=O)CSc2ccccc2C)c1O	Gal4-VP16 FLuc 0.79µM, RORg inh 0.71µM
O=C(Nc1ccc(Br)cc1)c1ccc2ncsc2c1	Gal4-VP16 FLuc inconclusive, TRPV1 ag inconclusive, RORg inh inconclusive
Cc1ccc(/C=N/n2c(-c3ccc(Cl)cc3)n[nH]c2=S)o1	RORg inh 6.3µM
Cc1ccc(CNc2ccc3c(c2)ncn3C(C)C)cc1	RORg inh 5.01µM
Cc1ccc(C)c(-n2c(-c3ccc4c(c3)OCO4)n[nH]c2=S)c1	none (no result: uPA generation)
COc1ccc(NC(=O)c2cncc(Br)c2)cc1S(N)(=O)=O	RORg inh 11µM
CCOc1ccc(Br)cc1C(=O)N/N=C/c1c[nH]c2ccccc12	uPA generation inconclusive
COc1ccccc1-n1nnnc1SCC(=O)NCC1(N2CCCCC2)CCCCC1	none (no result: Gal4-VP16 FLuc, TRPV1 ag, TRPV1 potentiator, RORg inh)
Cc1noc(C)c1C(=O)N1CCC2(CCN(Cc3ccc(C#N)cc3)CC2)CC1	none (no result: uPA generation, TRPV1 ag, TRPV1 potentiator)
COc1cc(OC)cc(-c2cc3ccc(OC)cc3cn2)c1	uPA generation 3.5µM (no result: Gal4-VP16 FLuc, RORg inh)
Cc1nc(SCC(=O)NCC2CCCO2)c2c(C)c(C)sc2n1 (stereo not drawn)	none (no result: Gal4-VP16 FLuc, TRPV1 ag, TRPV1 potentiator, RORg inh)
O=C(CNC(=O)c1ccccc1Br)N/N=C/c1cccs1	none
COc1ccc(C)cc1S(=O)(=O)N1CCC(C(=O)NCCC2=CCCCC2)CC1	none (no result: uPA generation)
O=C(COC(=O)c1ccccn1)Nc1nc(-c2ccccc2)cs1	RORg inh inconclusive
COC(=O)N/N=C/c1cn(CCOc2cccc(OC)c2)c2ccccc12	none
OC[C@H]1OC(O)[C@H](O)[C@@H](O)[C@@H]1O (stereo partly drawn)	none (no result: uPA generation, TRPV1 ag, TRPV1 potentiator)
